DT40 TDP1 no CPT: qHTS for Inhibitors of human tyrosyl-DNA phosphodiesterase 1 (TDP1): qHTS in cells in absence of CPT; AID 686978, 2013; 420,000 compounds, 15% hits; DT40 Tdp1-/- hTDP1 cells, no CPT, ATP luminescence, 48 h; Potency, µM (doses to about 46.2 µM), for inactives: at the top dose activity change, negative = growth inhibition, actives largely listed as inhibitors; note: nearly all actives have a fitted effect of over 55% in size
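DT40 Tdp1-/-;hTDP1 cells, no CPT (DMSO vehicle only), 400 cells/well; compounds pin-transferred; ≥48 hr, 37 °C; CellTiter-Glo 30 min RT dark, luminescence read.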
RORg inh: ROR gamma (mouse) transcription inhibition. Drosophila S2 Gal4-RORgamma UAS-luciferase reporter, 20 h. Potency, µM (top dose mostly 53.6 µM), without a hit: at the top dose activity change, negative = inhibition, most hits filed as inhibitors. 310,000 compounds, 5.4% hits; note: nearly all actives have a fitted effect of over 60% in size
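Drosophila S2 cells stably expressing Gal4-DBD/mouse RORγ fusion under metallothionein promoter plus UAS-luciferase; compound 1 h, then 700 uM CuSO4 induction for 20 h at ambient temperature; inhibition read as reduced luminescence.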
ALOX12 inh: ALOX12 (human) lipoxygenase inhibition | P18054 | Potency, µM (series often up to 108 µM), for inactives: at the top dose activity change, negative = inhibition, hits mostly inhibitors | 580,000 compounds, 1.1% hits | purified 12hLO, xylenol orange hydroperoxide absorbance | AID 1671190
Target sequence (P18054 whole entry, looked up): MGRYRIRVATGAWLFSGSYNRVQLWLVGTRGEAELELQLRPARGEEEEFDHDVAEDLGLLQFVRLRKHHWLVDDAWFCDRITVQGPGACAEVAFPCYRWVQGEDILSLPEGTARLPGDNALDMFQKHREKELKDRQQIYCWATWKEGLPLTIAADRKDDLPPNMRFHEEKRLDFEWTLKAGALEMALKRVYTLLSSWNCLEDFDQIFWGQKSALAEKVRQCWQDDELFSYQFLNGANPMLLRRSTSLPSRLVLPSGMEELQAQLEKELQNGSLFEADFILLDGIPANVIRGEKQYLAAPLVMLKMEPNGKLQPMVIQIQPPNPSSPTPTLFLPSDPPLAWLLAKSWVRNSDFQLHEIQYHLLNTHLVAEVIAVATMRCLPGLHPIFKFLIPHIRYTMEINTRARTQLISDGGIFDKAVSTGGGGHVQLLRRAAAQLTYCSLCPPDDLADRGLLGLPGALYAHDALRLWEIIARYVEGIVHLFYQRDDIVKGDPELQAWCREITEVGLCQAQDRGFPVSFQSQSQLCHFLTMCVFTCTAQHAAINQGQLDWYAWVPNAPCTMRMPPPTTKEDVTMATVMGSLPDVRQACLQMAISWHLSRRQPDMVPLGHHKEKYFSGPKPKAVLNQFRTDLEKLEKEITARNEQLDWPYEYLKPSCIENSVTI
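Purified human 12hLO (150 nM final) in 25 mM Hepes, 0.01% Triton X-100, pH 7.0 was preincubated 15 min at room temperature with compound. Then 40 uM arachidonic acid was added, 30 min. Hydroperoxide was read by Fe-XO absorbance ratio 573/405 nm.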
DT40 TDP1 CPT: growth inhibition of DT40 Tdp1-/-;hTDP1 cells with camptothecin (screen for TDP1 inhibitors); chicken DT40 Tdp1-/-;hTDP1 cells + 20 nM CPT, ATP luminescence, 48 h; Potency, µM (titrated, usually from 46.2 µM), inactives show top-dose activity change, negative = growth inhibition, hits mostly inhibitors; 420,000 compounds, 12% hits; note: nearly all actives have a fitted effect of over 55% in size
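Chicken DT40 Tdp1-/- cells complemented with human TDP1, 400 cells/well, exposed to compounds plus 20 nM camptothecin for at least 48 h at 37 C; viability read as ATP content by CellTiter-Glo luminescence.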
ELG1 DNA repair: inhibitors of ELG1-dependent DNA repair in HEK293T cells; 330,000 compounds, 2.3% hits; HEK293T ELG1-luciferase reporter, luminescence, 16 h; DNA damage induced by 5-fluorouridine; AID 504467; Potency, µM (titrated, usually from 46.1 µM), inactives show at the highest dose activity change, negative = inhibition, most hits filed as inhibitors; note: nearly all actives have a fitted effect of over 55% in size
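Overnight (16 hr) co-exposure of 2,000 cells/well to 5-fluorouridine and compound at 37 °C preceded detection. Luciferase was quantified via ONE-Glo luminescence; loss of signal denotes inhibition.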
Gal4-VP16 FLuc: inhibits Gal4-VP16 luciferase reporter, ROR gamma counter-screen; Potency, µM (highest dose often 53.6 µM), inactives show at the highest dose activity, negative = inhibition, most hits filed as inhibitors; Drosophila S2 Gal4-VP16 UAS-luciferase, luminescence, 20 h; 310,000 compounds, 3.5% hits;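 note: Gal4-VP16 expression switched on by copper sulfate through the metallothionein promoter; nearly all actives have a fitted effect of over 50% in size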
An asterisk follows results filed as active; i = inactive; ? = inconclusive; . = no result given; [ ] = dose if it differs, or a comment. Most compounds without a hit are left out; they make up all but 15% or so of the library. Calls come from the whole dose curve; as a rule, active = well fitted curve in the direction sought with a large enough effect; inconclusive = small, poorly fitted or top-dose-only effect, or another doubt; inactive = no such curve, though single readings can be large; an effect the other way counts as inactive or inconclusive. % is set by controls: 0 for no effect and ±100 for the full control effect; potency is the fitted concentration of half-maximal effect.

SMILES	DT40 TDP1 no CPT	RORg inh	ALOX12 inh	DT40 TDP1 CPT	ELG1 DNA repair	Gal4-VP16 FLuc
COCCNCCCOc1ccc(C(C)(C)c2ccccc2)cc1	?	-23%	?	?	4%	-7%
O=c1c2ccccc2[nH]c(=S)n1CCN1CCCC1	-1%	-4%	-7%	24%	7%	4%
O=c1[nH]c(SCc2nc3ccccc3n2Cc2ccccc2)nc2ccccc12	-21%	4.5µM*	-6%	-26%	?	?
CCc1c(C)nc2nncn2c1Nc1ccc(Cl)cc1	9.2µM*	.	-22%	?	.	.
COCCN1C(=O)[C@@H]2C[C@@H](CN2Cc2nccn2C)Oc2ccccc21	.	.	-6%[176 µM]	.	.	.
COc1ccc(CN2C[C@@H](CO)O[C@@H](n3cnc4c(N5CCN(c6ccccc6)CC5)ncnc43)C2)cc1	16µM*	.	-9%	?	.	.
Cc1ccc(C2C3=C(CC(C)(C)CC3=O)Nc3c2c(=O)[nH]c(=O)n3C)cc1 (stereo not drawn)	.	.	-54%	.	.	.
Cc1cc(/C=N/O)c(C)n1-c1ccc(Br)cc1	?	?	-28%	1%	21%	-9%
CCNC(=S)NCC12CC3CC(CC(C3)C1)C2	.	.	40µM*	.	.	.
O=C(COc1cc(O)c2c(=O)cc(-c3ccccc3)oc2c1)NCCOCCO	.	.	0%	.	.	.
COc1ccc(-c2cc(N3CCCN(C(=O)Cc4cccc(F)c4)CC3)n[nH]2)cc1	.	.	46%	.	.	.
COCCNc1nc2c(c(=O)n(C)c(=O)n2C)n1Cc1cccc2ccccc12	.	.	4%	.	.	.
CCc1c(C)sc2c1CCN(C(=O)Nc1ccc(F)c(Cl)c1)C2c1ccc(F)cc1 (stereo not drawn)	16µM*	.	-14%	?	.	.
Cc1onc(-c2ccccc2)c1C(=O)Nc1ccc2c(c1)OCCO2	-24%	-4%	-7%	?	-3%	3%
CCCc1c(C)nc2ccc(C)cc2c1SCCC(=O)O	.	.	-5%	.	.	.
Cc1ccc(Nc2nc(CSc3nnc(-c4cccnc4)n3-c3ccccc3C)cs2)cc1	15µM*	5µM*	-20%	15µM*	-29%	?
CCCCCC(=O)N1C[C@H](n2cc(C3CC3)nn2)[C@@H](O)C[C@@H]1c1ccc(Cl)cc1	13µM*	.	35%	?	.	.
CN(C(=O)C=Cc1ccco1)c1ccccc1	?	.	-47%	?	.	.
N#Cc1ccc(C(=O)Nc2nc3ccccc3[nH]2)cc1	?	3.5µM*	-12%	4%	?	7.1µM*
O=C(NCCCN1CCCC1)c1ccc2c(Cl)c3c(nc2c1)CCCC3	15µM*	26%	-15%	?	-2%	-10%
CC(C)C(NC(=O)c1ccc(C(C)(C)C)cc1)C(=O)NCc1ccccn1 (stereo not drawn)	?	.	3%	9.2µM*	?	.
O=c1cc(-c2ccccc2)nc2cc(-c3ccc(F)cc3)[nH]n12	6.5µM*	.	57%	7.3µM*	.	.
COc1cccc(-c2cnc3c(NC=O)cc(-c4ccccc4Oc4ccccc4)cn23)c1	?	.	-17%	?	.	.
COc1ccc2cc(-c3ccsc3)ncc2c1	?	.	-9%	-29%	?	.
Cc1cc(CN2CCCC(C(=O)Nc3cccc(-n4cccn4)c3)C2)cc(C)c1O (stereo not drawn)	?	-14%	0%	16µM*	?	-1%
SMILES	DT40 TDP1 no CPT	RORg inh	ALOX12 inh	DT40 TDP1 CPT	ELG1 DNA repair	Gal4-VP16 FLuc
C[C@H]1CN([C@@H](C)CO)C(=O)CCCn2nncc2CO[C@H]1CN(C)S(=O)(=O)c1ccc(Oc2ccccc2)cc1	12µM*	.	6%	18µM*	.	.
COc1ccc(CNC(=O)c2ccc(N3CCOCC3)c([N+](=O)[O-])c2)cc1	-20%	42%	0%	?	-20%	0%
COc1cc([C@@H]2c3cc4c(cc3[C@H](O)[C@@H](CO)[C@@H]2C(=O)NC2CC2)OCO4)cc(OC)c1OC	.	.	43%	.	.	.
COC(=O)c1ccc(C(=O)NC2CCCc3c2cnn3-c2ccc(C)c(C)c2)cc1 (stereo not drawn)	1µM*	?	i	1.3µM*	-3%	?
Cc1nnc(SCC(=O)c2c[nH]c3ccccc23)s1	.	.	-18%	.	.	.
COC(=O)C1=C(C(=O)OC)C(c2cc(Br)ccc2O)c2sc(=O)[nH]c2S1 (stereo not drawn)	-13%	26%[10 µM]	45µM*	9%	7%	-5%
CCC(C)NC(=O)c1cc(-c2ccccc2)nc2ccccc12 (stereo not drawn)	.	.	30%	.	.	.
Cc1ccc(C(=O)NC(=S)Nc2ccc(N3CCOCC3)cc2)cc1C	15µM*	2µM*	18µM*	?	10µM*	?
CCn1c(C(C)NC(C)=O)nc2ccccc21 (stereo not drawn)	-25%	-17%	5%	7%	3%	13%
Cc1cccc(NC(=O)CCCc2nc3ccccc3o2)c1	.	.	10%	.	.	.
CC(=O)N1CCC(N2CCC3(CC2)CC(C(=O)N2CCOCC2)N(C)C3)CC1 (stereo not drawn)	.	.	138%	.	.	.
Cn1nc(-c2ccc(OCC(=O)Nc3ccc(Cl)cc3)cc2)c2ccccc2c1=O	21µM*	.	-7%	?	.	.
COC(=O)[C@]12CCCCC=C1N(Cc1cccc3ccccc13)C(=O)[C@H](CC(=O)NCc1ccc(OC)c(OC)c1)C2	?	.	59%	?	.	.
CC(=O)c1c(C)oc2ccc(N(C(C)=O)S(=O)(=O)c3ccc(Br)cc3)cc12	?	.	9%	?	.	.
COCc1[nH]nc2c1C(c1ccnc3ccccc13)C(C#N)=C(N)O2 (stereo not drawn)	9.2µM*	-22%	-3%	18µM*	11%	-8%
C=CCn1c(-c2cccn(Cc3ccccc3)c2=O)n[nH]c1=S	-4%	11µM*	-5%	3%	-4%	-29%
Cc1cccc(NC(=O)c2cn(-c3ccccc3)nc2-c2ccccc2)c1	16µM*	?	-22%	?	-25%	-4%
Cc1cc(C)c(NC(=O)Cn2cnc3c2c(=O)n(C)c(=O)n3C)c(Cl)c1	.	.	-16%	.	.	.
Cn1c(-c2ccc(F)cc2)cc2onc(-c3c(F)cccc3Cl)c2c1=O	?	.	-27%	13µM*	?	.
CCC1Oc2ccccc2N(CC(=O)NCc2cc(OC)ccc2OC)C1=O (stereo not drawn)	13µM*	.	-24%	?	.	.
Cc1ccc(C2=NN(C(=O)C3CCCO3)C(c3ccco3)C2)cc1 (stereo not drawn)	?	-1%	-25%	-15%	-8%	2%
N#CCSc1nc2sc3c(c2c(=O)n1C1CCCCC1)CCCC3	23µM*	?	?	?	13%	-8%
Cc1ccc(-n2ncc(C(=O)NCc3ccco3)c2C2CCN(C(=O)OC(C)(C)C)CC2)cc1	18µM*	.	-4%	18µM*	.	.
Cc1ccc(S(=O)(=O)Nc2cc(C)cn(Cc3ccc(F)cc3)c2=O)cc1	?	?	-6%	26µM*	?	18µM*
CCN(CC)S(=O)(=O)c1ccc(C(=O)Nc2cc(C)on2)cc1	-7%	0%	-5%	-10%	2%	-2%

Source: PubChem
